# High-throughput results as filed in PubChem.
# LYPLA2 counter: LYPLA2 inhibitors, primary screen, counter-screen for PME1 inhibitor project, biochemical, fluorescence polarization, FP-Rh probe ABPP. Acyl-protein thioesterase 2 (Homo sapiens), O95372. recombinant LYPLA2. inhibition, % at 5.9 µM. hit rate 0.38% among 320,000. AID 2177, 2009;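 active = inhibition above the screen-wide mean plus 3 SD, limit set per campaign, cut at about 26% in these data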;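 also: 0% = LYPLA2 with DMSO and 100% = wells lacking LYPLA2 enzyme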
# PAFAH1B3 FP inh: PAFAH1B3 enzyme inhibitors, primary screen, biochemical, fluorescence polarization, human. recombinant PAFAH1B3, FP-rhodamine probe. inhibition, % at 3.39 µM. hit rate 0.28% among 340,000. AID 492972, 2010;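 active = inhibition above the screen-wide average of all tested compounds plus 3 SD, cut at about 25% in these data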;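 also: 0% = enzyme with DMSO only and 100% = wells lacking PAFAH1B3 protein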
# LYPLA1 counter: LYPLA1 inhibitors, primary screen, counter-screen for PME1 inhibitor project, biochemical, fluorescence polarization, FP-Rh probe ABPP; Acyl-protein thioesterase 1 (Homo sapiens), O75608; recombinant LYPLA1; inhibition, % at 5.9 µM; hit rate 0.16% among 320,000;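 active = inhibition above the mean of all tested compounds plus 3 SD, set per campaign, cut at about 14% in these data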;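 also: inhibitors block serine hydrolase probe labeling of LYPLA1 so polarization falls; 0% = enzyme with DMSO and 100% = wells lacking LYPLA1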
# Target sequence (O75608 whole entry, looked up): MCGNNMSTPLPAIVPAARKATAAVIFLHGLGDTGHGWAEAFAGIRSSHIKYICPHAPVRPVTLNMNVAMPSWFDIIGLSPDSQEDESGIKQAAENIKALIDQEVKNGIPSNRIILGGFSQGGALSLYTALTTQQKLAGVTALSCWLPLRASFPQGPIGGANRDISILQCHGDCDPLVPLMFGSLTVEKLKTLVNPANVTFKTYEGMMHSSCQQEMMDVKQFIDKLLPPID
# PAFAH1B2 FP inh: PAFAH1B2 enzyme inhibitors, primary screen, biochemical, fluorescence polarization, human; Platelet-activating factor acetylhydrolase IB subunit alpha2 (Homo sapiens), P68402; recombinant PAFAH1B2, FP-rhodamine activity probe; inhibition, % at 3.39 µM; hit rate 1.2% among 340,000; AID 492953, 2010;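 active = inhibition above the mean of all tested compounds plus 3 SD, cut at about 24% in these data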;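 also: 0% = enzyme with DMSO and 100% = wells lacking PAFAH1B2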
# Target sequence (P68402 whole entry, looked up): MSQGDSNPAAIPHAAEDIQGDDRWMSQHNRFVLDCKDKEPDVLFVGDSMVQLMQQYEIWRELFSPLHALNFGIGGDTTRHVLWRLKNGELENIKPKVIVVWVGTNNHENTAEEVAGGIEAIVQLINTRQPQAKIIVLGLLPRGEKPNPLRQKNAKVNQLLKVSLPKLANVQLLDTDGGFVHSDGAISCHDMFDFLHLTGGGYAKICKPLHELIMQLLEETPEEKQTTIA
# PAFAH2 inh: PAFAH2 enzyme inhibitors, primary screen, biochemical, fluorescence polarization, human; recombinant PAFAH2, FP-rhodamine activity probe; AID 492956, 2010; hit rate 0.99% among 340,000; Platelet-activating factor acetylhydrolase 2, cytoplasmic (Homo sapiens), Q99487; inhibition, % at 3.39 µM;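 active = inhibition above the mean over all tested compounds plus 3 SD, cut at about 30% in these data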;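 also: inhibitors block probe labeling of enzyme so polarization drops; 0% = enzyme with DMSO and 100% = wells lacking PAFAH2 protein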
# pPAFAH inh: pPAFAH enzyme inhibitors, primary screen, biochemical, fluorescence polarization, human | AID 463082, 2010 | recombinant pPAFAH, FP-rhodamine probe fluorescence polarization | inhibition, % at 3.39 µM | hit rate 1.5% among 330,000;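 active = inhibition above the mean inhibition across the screen plus 3 SD, cut at about 25% in these data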;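 also: inhibitors block binding of the rhodamine activity-based probe so polarization drops; 0% = enzyme with DMSO and 100% = wells lacking pPAFAH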
# LYPLA2 confirm: LYPLA2 inhibitors, retest, confirmation, counter-screen for PME1 inhibitor project, biochemical, fluorescence polarization, FP-Rh probe ABPP; inhibition, % at 5.9 µM; shares compounds with LYPLA2 counter; hit rate 72% among 1,100; recombinant LYPLA2;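 active = mean inhibition across replicates above the hit cutoff set in the primary screen, cut at about 26% in these data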;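 also: blocked labeling of the enzyme by serine hydrolase FP-Rh probe lowers polarization; 0% = enzyme with DMSO and 100% = wells lacking LYPLA2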
# LYPLA2 gel ABPP: LYPLA2 inhibitors in proteome, late-stage follow-up, gel-based competitive ABPP, fluorescence, assay provider. hit rate 30% among 150. rhLYPLA2 in mouse brain proteome, gel ABPP FP-Rh. inhibition, % at 20 µM. shares compounds with LYPLA2 counter;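 active = inhibition of LYPLA2 enzyme probe labeling above about 50%, limit read from the data; inactive = inhibition below that limit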;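 also: loss of FP-Rh probe labeling of the LYPLA2 gel band measured as band density; 0% = DMSO only control band and 100% = blank gel background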
# * marks the source's active call; other numbers are inactive results; · = no result shown. Most compounds without a hit are left out; they make up all but 2.9% or so of the library.
SMILES,LYPLA2 counter,PAFAH1B3 FP inh,LYPLA1 counter,PAFAH1B2 FP inh,PAFAH2 inh,pPAFAH inh,LYPLA2 confirm,others
OC(COc1cccc2ccccc12)CN1CCN(c2cccc(Cl)c2)CC1 (stereo unspecified),35*,3,13,0,3,4,22,
CC(=O)Nc1cccc(-n2nnc(SCC(=O)N(C)c3ccccc3)n2)c1,34*,8,-1,2,0,6,40*,
COc1ccc(N2CCN(C(=O)CSc3nc4[nH]ncc4c(=O)n3-c3ccc(Br)cc3)CC2)cc1,47*,12,12,6,0,5,42*,
CSCCC1NC(=O)N(CC(=O)N2N=C(c3ccc(Cl)cc3)CC2c2ccco2)C1=O (stereo unspecified),41*,6,0,2,0,18,37*,
O=C(Nc1cccc2ncccc12)c1ccc(Br)c([N+](=O)[O-])c1,33*,-5,-3,-1,7,4,47*,
CCc1cc(=O)oc2cc(OCC(=O)N3CCC(C(=O)O)CC3)ccc12,1,1,3,-1,12,1,·,
COc1ccc(N2CCN(C(=O)CCCN3C(=O)c4cccc5cccc(c45)C3=O)CC2)cc1,73*,-5,10,-2,3,3,63*,LYPLA2 gel ABPP=32
CCCC(=O)Nc1ccc(N2CCN(C(=O)c3cc4ccccc4o3)CC2)cc1,45*,-1,10,5,-4,19,50*,
O=C(COC(=O)c1c(F)cccc1F)Nc1ccc2c(c1)OCO2,·,2,·,-4,10,·,·,
O=c1cc(Cl)c(-c2ccccc2)nn1Cc1ccc(Cl)cc1,26*,11,0,9,2,2,35*,
Cc1cccnc1NC(=O)C(c1ccccc1)c1ccccc1,27*,8,0,4,1,1,-1,
O=C1CC(N2CCN(c3cccc(C(F)(F)F)c3)CC2)C(=O)N1c1ccc(F)cc1 (stereo unspecified),55*,6,2,2,-2,-1,49*,
O=C(Nc1nnc(SCc2ccccc2F)s1)c1ccco1,-2,3,0,9,9,-1,·,
O=C(OCC(=O)N1CCc2ccccc21)c1ccc[n+]([O-])c1,4,6,-4,2,0,3,·,
CCCCCCCCCC(=O)O,·,3,·,9,-2,4,·,
CC(=O)c1ccc(OCc2cc(C(=O)N3CCC(c4ccncc4)CC3)no2)cc1,34*,4,3,3,6,4,37*,
Nc1nc(-c2cc(-c3ccccc3)no2)cs1,-17,1,-6,0,8,4,·,
CN(Cc1nc(-c2ccccn2)no1)S(=O)(=O)c1ccc(Br)cc1,37*,9,1,10,3,4,35*,
O=C(NCc1ccc(Cl)cc1)NCC(F)(F)F,33*,7,1,5,-5,2,-3,
Fc1ccc(C2=Nc3cccc4cccc(c34)N2)cc1,-2,12,-2,-2,1,12,·,
COc1ccc(NS(=O)(=O)c2cccc(C(=O)NNC(=O)CNC(=O)c3ccccc3Cl)c2)cc1,·,4,·,-4,-7,·,·,
Cc1ccc(S(=O)(=O)N2CCOCC2)cc1C(=O)NC1CCCCCC1,14,8,-1,7,1,2,·,
CNC(=O)N(O)C1N(C)C(=O)N(Cc2ccccc2)C1(C)C (stereo unspecified),-6,2,1,3,-2,0,·,
CCOC(=O)C1C(C(=O)OC)=C(c2ccc(OC)cc2)c2ccc(OC)cc2N1S(=O)(=O)C(F)(F)F (stereo unspecified),·,8,·,1,0,5,·,
COC(=O)c1cn(C(=O)c2ccc(OC)c(OC)c2)c2ccccc12,-3,4,-4,2,9,4,·,
SMILES,LYPLA2 counter,PAFAH1B3 FP inh,LYPLA1 counter,PAFAH1B2 FP inh,PAFAH2 inh,pPAFAH inh,LYPLA2 confirm,others
CCCCCOc1ccc(/C=C/c2c([N+](=O)[O-])c(=O)n(C)c(=O)n2C)cc1,69*,12,1,-7,7,11,53*,LYPLA2 gel ABPP=36
Cc1noc(C)c1CSCC(=O)N1CCN(c2ccc([N+](=O)[O-])cc2)CC1,28*,3,6,2,1,4,25,
CN(C)CCCNc1ncnc2c1c(-c1ccccc1)cn2-c1ccccc1,7,0,4,-3,-2,23,·,
CC(=O)c1ccc(N2CCN(C(=O)Nc3ccc(C(C)C)cc3)CC2)cc1,48*,5,3,6,9,5,42*,
Cc1ccc(NC(=O)CCC(=O)OCC(=O)c2ccc(Oc3ccc([N+](=O)[O-])cc3)cc2)c(C)c1,29*,7,0,9,-6,0,26*,
COc1cc([C@@H]2c3cc4c(cc3[C@@H](O)[C@H]3COC(=O)[C@H]23)OCO4)cc(OC)c1O[Si](C)(C)C(C)(C)C,-10,-4,-6,-10,-17,5,·,
N#CC1(C#N)C(c2ccccc2)OC23CCCCCC2C1(C#N)C(=N)O3 (stereo unspecified),-3,-2,-3,3,12,4,·,
CCOC(=O)c1[nH]c(CN2CCN(c3ccc(OC)cc3)CC2)c(C(=O)OCC)c1C,27*,5,-2,6,-2,5,-2,
CCC(=O)Nc1cccc(C(=O)Nc2nccs2)c1,5,-1,0,1,1,2,·,
COc1ccc(-c2cc(C3CCN(c4ccc(C(C)=O)cc4[N+](=O)[O-])CC3)[nH]n2)cc1,37*,-1,-3,1,-4,2,42*,
COc1cccc(NC(=O)COc2nc3ccccc3nc2C)c1,27*,-1,2,2,-6,-3,32*,
O=C1C(=O)N(CCO)C(c2cccc(F)c2)/C1=C(\O)c1ccc(Cl)cc1 (stereo unspecified),2,-2,2,-1,2,0,·,
CC(=O)c1cccc(NC(=O)c2cnccn2)c1,5,-6,-1,-1,6,-2,·,
Cc1cc(Br)cc(Br)c1OCC(=O)NNC(=O)CCC(=O)NCc1ccccc1,·,7,·,3,0,·,·,
